This is an account of results in PubChem BioAssay.

This test deals with Inhibin beta A chain (activin A). Kind of test: INHBA (activin A) binders on microarrays, primary screen, biochemical, small-molecule microarray, 635 nm fluorescence scan (AID 1107).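 Further: mouse activin A protein probed at 4.33 µg/mL on printed slides; score merges bound-protein fluorescence near 667 nm with spot signal-to-noise.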 As to conditions: small-molecule microarray binding, higher = more signal.
Consider `COc1ccc(C(O)C2C=CC3C(=O)N(c4ccccc4)C(=O)C3N2Nc2ccc(C#N)cc2)c2ccccc12` (stereo unspecified), for which the composite z-score came out at 0.675.
In the case of `COCCOC(=O)N1C(=O)[C@@]2(c3ccccc31)[C@H](C(=O)N1CCN(c3ncccn3)CC1)[C@H]1C(=O)O[C@H](c3ccccc3)[C@H](c3ccccc3)N1[C@@H]2c1ccc(OCCO)cc1`, the composite z-score was 0.252.
`CC=CC(O)C1C=CC2C(=O)N(c3ccccc3)C(=O)C2N1Nc1ccccc1` (stereo unspecified) returned a composite z-score of 0.871.
Consider `Cc1ccc(S[C@]2(C(=O)NCC(F)(F)F)CC(=O)N(Cc3ccccc3)[C@@H]2c2ccc(CO)cc2)cc1`, for which the composite z-score was -0.0219.
As to `[N-]=[N+]=Nc1ccccc1C[C@@]1(C(=O)O)N=C(c2ccc(OCCCO)cc2)O[C@@H]1c1ccccc1`, the composite z-score is 0.638.
As to `COCCCNC(=O)[C@]1(Cc2ccccc2CN=[N+]=[N-])N=C(c2ccc(OCCCO)cc2)O[C@@H]1c1ccccc1`, the composite z-score was 0.493.
Compound `CC(C)OC(=O)CC(=O)CC(O)c1cccc(C#N)c1` (stereo unspecified) registered a composite z-score of 0.964.
In turn, `CCCC=C(CCC)[C@@H](NP(=O)(c1ccccc1)c1ccccc1)c1ccc(C(F)(F)F)cc1` showed a composite z-score of 0.589.
To `CCCN1C(=O)[C@]2(Cc3ccccc3)N=C(c3ccc(OCCCO)cc3)O[C@@H]2c2ccccc21` belongs 0.808.
The compound `C[C@]12C(=O)N(CCCCCCO)[C@@H]3C(=O)N(c4ccc(Cl)cc4)CC=CC31O[C@@H]1/C=C\CCCOC(=O)C12` (stereo partly specified) registered a composite z-score of 1.05.
Compound `COCCOC(=O)N1C(=O)[C@@]2(c3ccccc31)[C@H](c1ccc(OCCO)cc1)N1[C@H](c3ccccc3)[C@H](c3ccccc3)OC(=O)[C@H]1[C@@H]2C(=O)Nc1nc2ccccc2s1` came in with a composite z-score of 0.34.
Under `C=CCN1Cc2ccccc2C[C@@]2(N=C(c3ccc(OCCCO)cc3)O[C@H]2c2ccccc2)C1=O` stands 1.03; under `CN(C)CCCCNC(=O)[C@H]1C[C@H]2C(=O)N3CCC[C@H]3C(=O)N2[C@H]1c1ccc(O)cc1`, -0.984.
In the case of `COC1(C)CN(Cc2ccccc2Br)[C@H](/C=C/c2ccccc2)[C@H](Cc2ccccc2)O1` (stereo partly specified), the composite z-score was -0.19.
To `COc1cc(OC)c(C(O)C2C=CC3C(=O)N(c4ccccc4)C(=O)C3N2Nc2ccc(C#N)cc2)cc1Br` (stereo unspecified) belongs 0.664; to `O=C(O)[C@]1(Cc2ccccc2)N=C(c2ccc(OCCCO)cc2)O[C@@H]1c1ccccc1`, 0.848; to `O=C1c2ccccc2[C@@]2(Cc3ccccc3N(C3CC3)C2=O)[C@H](c2ccc(CO)cc2)N1C1CCCCC1`, 0.5.
With `COCCOC(=O)N1C(=O)[C@@]2(c3cc(C#CCC(C(=O)OC)C(=O)OC)ccc31)[C@H](c1ccc(OCCO)cc1)N1[C@H](c3ccccc3)[C@H](c3ccccc3)OC(=O)[C@H]1[C@@H]2C(=O)N1CCN(c2ncccn2)CC1`, the composite z-score came to 0.109.
The compound `O=C1O[C@@H](c2ccccc2)[C@@H](c2ccccc2)N2[C@@H](c3ccccc3OCCO)[C@]3(C(=O)Nc4ccc(C#CCCO)cc43)[C@@H](C(=O)N3CCN(c4ncccn4)CC3)[C@H]12` had a composite z-score of -0.055.
Regarding `COc1cc(CO)cc(I)c1O[C@H]1C=C(C(=O)NCCO)C[C@@H](N(CC2CCCCC2)C(=O)c2ccc(C(F)(F)F)cc2)[C@@H]1O`, the composite z-score came to 0.0031.
The compound `Cc1c(NC(=O)/C(C#N)=C/C=C/c2ccccc2[N+](=O)[O-])c(=O)n(-c2ccccc2)n1C` showed a composite z-score of 0.0089.
`CCC[C@@H]1C[C@@]1(CCC)[C@@H](NP(=O)(c1ccccc1)c1ccccc1)c1ccc(Cl)cc1` registered a composite z-score of 1.18.
`C=CCN1C(=O)[C@]2(CC=C)N=C(c3ccc(OCCCO)cc3)O[C@@H]2c2ccccc21` showed a composite z-score of 1.38.
Consider `O=C1c2ccccc2[C@](Cc2ccccc2I)(C(=O)NCCN2CCOCC2)[C@H](c2ccc(CO)cc2)N1Cc1ccccc1`, for which the composite z-score worked out at 0.59.
Under `COC(=O)[C@@]1(Cc2ccc(F)cc2)[C@H]2c3cc(C(=O)N4CCCC4)n(CCc4c[nH]c5ccc(OC)cc45)c3C[C@H]2CN1C(=O)c1ccccc1` stands 1.06; under `O=C1c2ccccc2[C@](Cc2ccccc2I)(C(=O)NCc2ccccc2)[C@H](c2ccc(CO)cc2)N1C1CCCCC1`, 0.958.
`COCC(=C=CC[C@H](O)c1cccc(OCCO)c1)C[C@H](O)c1ccccn1` had a composite z-score of 0.281.
Regarding `CN1C2C=C(CCCO)C(C3C(=O)N(C(N)=O)C(=O)C32)C1c1cccs1` (stereo unspecified), the composite z-score is 0.418.
Consider `CN(C)CCCNC(=O)[C@@H]1c2ccccc2C(=O)N(Cc2ccc(OC(F)(F)F)cc2)[C@H]1c1ccc(CO)cc1`, for which the composite z-score turned out to be 0.561.
`CC(C)(C)OC(=O)CC[C@]1(C(=O)NCCN2CCOCC2)N=C(c2ccc(OCCCO)cc2)O[C@H]1c1ccccc1` came in with a composite z-score of 0.992.
Compound `CC(C)CNC(=O)[C@@H]1c2ccccc2C(=O)N(Cc2cc(F)cc(C(F)(F)F)c2)[C@H]1c1ccc(CO)cc1` displayed a composite z-score of 0.669.
Turning to `C=C(/C(=C/C[C@@H](OC(=O)c1ccncc1)c1ccc(OCCO)cc1)c1cc(C(=O)OC)ccc1OC)C(C)C`, the composite z-score was determined as 0.309.
In the case of `C=C(CCCC)/C(=C/C[C@@H](OC(=O)c1ccncc1)c1cccc(OCCO)c1)c1cnc2ccccc2c1`, the composite z-score is 1.67.
Take `C=CCOC(=O)[C@H]1[C@@H]2C(=O)O[C@@H](c3ccccc3)[C@@H](c3ccccc3)N2[C@@H](c2ccc(OCCOC(=O)[C@H]3C[C@H]4C(=O)N[C@@H](Cc5ccccc5)C(=O)N4[C@H]3c3cccc(OCCO)c3)cc2)[C@]12C(=O)Nc1ccc(I)cc12`: the composite z-score turned out to be 0.17.
Under `Cc1ccc(S[C@]2(C(=O)NC3CC3)CC(=O)N(Cc3ccccc3Cl)[C@@H]2c2ccc(CO)cc2I)cc1` stands 1.03; under `C[C@@H]1ON(c2ccc(C(=O)OC(C)(C)C)cc2)[C@H](c2ccc(Br)cc2)[C@H]1C(=O)N1C(=O)OC[C@H]1Cc1ccccc1`, -0.109.
